# Source: PubChem BioAssay (Tox21)
# Inconclusive results are not listed. Activity calls are given as the source filed them. Calls come from the whole dose curve; as a rule, active = well fitted cell-killing curve with a large enough effect in the repeat runs (not every such curve was filed as active); inconclusive = weak or mixed curves, or effect the other way; inactive = no such curve, though single readings can be large or run the other way.
# Test: qHTS assay to identify small molecule antagonists of the farnesoid-X-receptor (FXR) signaling pathway - cell viability counter screen (AID 743221); note: nearly all actives have a fitted effect of over 50% in size
# Details: FXR-bla HEK293T viability, CellTiter-Glo luminescence, 16 h; series mostly up to 62.6 µM; activity change, negative = cytotoxicity: at the top concentration
# Description: National Center for Advancing Translational Sciences [NCATS]
# NIH Chemical Genomics Center [NCGC]
# U.S. Environmental Protection Agency [EPA]
# National Institutes of Environmental Health Sciences [NIEHS]
# National Toxicology Program [NTP]
# U.S. Food and Drug Administration [FDA]
# The farnesoid-X-receptor (FXR), a nuclear hormone receptor, is highly expressed in liver, intestine, kidney and adrenal cortex. Natural ligands of FXR are the bile acids (Cholic acid, Chenodeoxy cholic acid etc). FXR is an important regulator of diverse metabolic pathways, including the bile acid homeostasis, lipid and glucose metabolisms. FXR regulates the expression of target genes by binding either as a monomer or as a heterodimer with the retinoid X receptor (RXR). Numerous studies have reported that FXR exerts protective function during cholestasis, diabetes, liver regeneration, and cancer. To identify compounds that inhibit FXR signaling, GeneBLAzer FXR-UAS-bla HEK 293T cell line (Invitrogen, Carlsbad, CA) containing a beta-lactamase reporter gene under the control of a UAS response element was used to screen the Tox21 10K compound library. The cytotoxicity of the Tox21 compound library against the FXR-bla cell line was tested in parallel by measuring the cell viability using CellTiter-Glo assay in the same wells.
# Tox21 Assay Protocol Summary:
# FXR-bla cells were dispensed at 5000 cells/5uL/well in 1536-well black wall/clear bottom plates using a Multidrop Combi (Thermo Fisher Scientific, Waltham, MA) dispenser. After the assay plates were incubated at 37 C and 5% CO2 for 5 h, 23 nL of compounds dissolved in DMSO, positive controls or DMSO only was transferred to the assay plate by a Pintool station (Kalypsys, San Diego, CA), followed by addition of 1 uL Chenodeoxycholic acid (50 uM, final concentration in the wells). The assay plates were incubated at 37C for 16 h. After 1 uL of LiveBLAzerTM B/G FRET substrate was added using a Bioraptr Flying Reagent Dispenser (FRD) workstation (Beckman Coulter, Indianapolis, IN), the plates were incubated at room temperature for 2 h, and fluorescence intensity was measured by an Envision plate reader (PerkinElmer, Shelton, CT). For cell viability readout that measures cytotoxicity, 4uL/well of CellTiter-Glo reagent was added into the assay plates using a Bioraptr FRD. After 30 min incubation at room temperature, the luminescence intensity in the plates was measured using a ViewLux plate reader (PerkinElmer).
# % is set by controls: 0 for no effect and ±100 for the full control effect; potency is the fitted concentration of half-maximal effect.
Structure (SMILES),"activity change, negative = cytotoxicity",Potency
CCOC(=O)Oc1ccc(CCNC(=O)[C@H](CCSC)NC(C)=O)cc1OC(=O)OCC,26% (inactive),–
COC1CCC=CO1 (stereo not given),0% [at 81.1 µM] (inactive),–
O=S(=O)(O)CO,20.1% (inactive),–
COc1ccc(N)c([N+](=O)[O-])c1,-1.61% (inactive),–
Cc1ccc(Cl)cc1N,-0.185% [at 81.1 µM] (inactive),–
CC(=O)OCC(=O)[C@@]1(OC(C)=O)[C@@H](C)C[C@H]2[C@@H]3C[C@H](F)C4=CC(=O)C=C[C@]4(C)[C@@]3(F)[C@@H](O)C[C@@]21C,-13.6% (inactive),–
CC[C@H]1OC(=O)[C@H](C)[C@@H](O[C@H]2C[C@@](C)(OC)[C@@H](O)[C@H](C)O2)[C@H](C)[C@@H](O[C@@H]2O[C@H](C)C[C@H](N(C)C)[C@H]2O)[C@](C)(O)C[C@@H](C)C(=O)[C@H](C)[C@@H](O)[C@]1(C)O,-13% (inactive),–
O=C1CC[C@@H](C(=O)O)N1,-14.6% (inactive),–
Cc1cccc(C)c1NC(=O)c1cc(S(N)(=O)=O)c(Cl)cc1O,2.41% (inactive),–
Oc1cccc2[nH]ccc12,7.46% (inactive),–
CC1CCCC(=O)C1=O (stereo not given),-6.25% (inactive),–
CCCCOC(=O)CCCCC(=O)OCCCC,1.6% (inactive),–
Nc1c(Cl)cc(Cl)cc1[N+](=O)[O-],9.62% (inactive),–
CC1C(C)(C)C2=C(C(=O)CCC2)C1(C)C (stereo not given),0.601% (inactive),–
CC(C)OC(=O)c1ccccc1C(=O)OC(C)C,-19% (inactive),–
COc1cc(NC(C)CCCN)c2ncccc2c1 (stereo not given),-8.62% (inactive),–
COc1cc(C(C)=O)ccc1OCCCN1CCC(c2noc3cc(F)ccc23)CC1,-20.9% (inactive),–
O=C(O)c1cccc(C[C@@H]2COc3ccc(OCc4nc5cc(F)ccc5s4)cc3[C@@H]2O)c1,-6.8% (inactive),–
CCOC(=O)c1ccc(NC(=O)CN2CCCCC2)cc1,2.7% (inactive),–
Nc1ccc(S(=O)(=O)NCc2ccccc2)cc1,-2.51% (inactive),–

Structure (SMILES),"activity change, negative = cytotoxicity",Potency
c1ccc(CCCc2ccncc2)cc1,-26.7% (inactive),–
CCC(CO)(CO)[N+](=O)[O-],19.5% (inactive),–
C=CC(=O)O,12.3% (inactive),–
CCCCCCCCCCCCCOC(=O)CCSCCC(=O)OCCCCCCCCCCCCC,-4.54% [at 29.1 µM] (inactive),–
CO[C@@H]1[C@@H](OC)[C@H](C)[C@@](O)(CC(=O)O)O[C@H]1[C@H](C)[C@H]1O[C@@]2(CC[C@@](C)([C@H]3CC[C@@](C)([C@@H]4O[C@@H]([C@H]5O[C@](C)(O)[C@H](C)C[C@@H]5C)C[C@@H]4OC4C[C@H](OC)[C@@H](OC)[C@H](C)O4)O3)O2)C[C@H](O)[C@H]1C (stereo not given in full),–,9.44 µM (active)
CC[C@H]1OC(=O)[C@H](C)[C@@H](O[C@H]2C[C@@](C)(OC)[C@@H](O)[C@H](C)O2)[C@H](C)[C@@H](O[C@@H]2O[C@H](C)C[C@H](N(C)C)[C@H]2O)[C@](C)(O)C[C@@H](C)CN(C)[C@H](C)[C@@H](O)[C@]1(C)O,-13.6% (inactive),–
CC(C)(C)CCCCCCOC(=O)c1ccccc1C(=O)OCCCCCCC(C)(C)C,-5.68% (inactive),–
CC1CCC(C(C)CS)CC1S (stereo not given),1.28% (inactive),–
O=c1[nH]c2cc(C(F)(F)F)c(N3CCOCC3)cc2n(CP(=O)(O)O)c1=O,-7% (inactive),–
COc1ccc(/C=C/C(=O)c2ccc(OC)cc2OC)cc1,-12.6% (inactive),–
CC(C)c1ccc(C#N)cc1,12.6% (inactive),–
COc1cc(OC)c2ccc(=O)oc2c1,-2.51% (inactive),–
COc1ccc2nc(S(=O)Cc3ncc(C)c(OC)c3C)[nH]c2c1 (stereo not given),–,inactive
O=[N+]([O-])C1(Br)COCOC1,3.26% (inactive),–
CCCCCCCCCCCCCCCCCC(=O)OCC(CC)CCCC (stereo not given),2.36% (inactive),–
CCOc1ncc(F)c(=O)[nH]1,-0.845% (inactive),–
CCC1CCC(CCC(=O)O)C1 (stereo not given),3.87% [at 81.1 µM] (inactive),–
CC(C(=O)O)c1ccc(C(=O)c2cccs2)cc1 (stereo not given),-10.6% (inactive),–
O=C1OC[C@H](Cc2cccc(O)c2)[C@H]1Cc1cccc(O)c1,2.19% [at 29.1 µM] (inactive),–
O=C(O)CO,5.65% (inactive),–
